The list is not random: actives were taken first. Their share in the collection is about 10%.
PNC assembly inh: blocks assembly of the perinucleolar compartment. PC3M PTB-GFP, PNC prevalence imaging, 16 h; stronger effect = lower value. activity change (PNC), negative = inhibition, % at 10 µM. 140,000 tested, 3.1% active. AID 2417;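 active = readout at or below -70, meaning at least 70% loss of cells showing the perinucleolar compartment, a nuclear body marking cancer cells; inconclusive = readout between -30 and a set limit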;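 note: plate controls were DMSO wells for no effect and camptothecin positive control wells for full effect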
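Compounds are pinned in duplicate onto adhered PC3M cells stably expressing GFP-tagged PTB and incubated 16 h at 37 C. Cells are then fixed, nuclei stained with Hoechst, and PNC-positive cells counted.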
12-hLO inh: inhibitors of human 12-lipoxygenase (ALOX12); P18054; purified 12-hLO, xylenol orange hydroperoxide absorbance; Potency, µM (doses to about 57.1 µM), for inactives: at the top dose activity change, negative = inhibition, usual class: inhibitors; 150,000 tested, 0.12% active; note: potency is the fitted concentration of half-maximal effect; nearly all actives have a fitted effect of over 55% in size
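Hydroperoxide output read as Fe(III)-xylenol orange absorbance, 573-to-405 nm ratio, after 30 min reaction with 40 uM arachidonic acid. Enzyme: 150 nM purified human 12hLO, 15 min compound preincubation; 25 mM Hepes pH 7.0, room temperature.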
aGal spleen mod: alpha-galactosidase A (human) modulation; Potency, µM (titrated, usually from 80 µM), inactives show at the top dose activity change, negative = inhibition, usual class: inhibitors; 240,000 tested, 0.008% active; human spleen homogenate, 4MU-alpha-Gal fluorescence, 40 min; P06280; AID 2107;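 note: potency is the fitted concentration of half-maximal effect; 0% = enzyme with vehicle and -100% = no enzyme basal signal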
Target sequence (P06280 32-429 limits assumed): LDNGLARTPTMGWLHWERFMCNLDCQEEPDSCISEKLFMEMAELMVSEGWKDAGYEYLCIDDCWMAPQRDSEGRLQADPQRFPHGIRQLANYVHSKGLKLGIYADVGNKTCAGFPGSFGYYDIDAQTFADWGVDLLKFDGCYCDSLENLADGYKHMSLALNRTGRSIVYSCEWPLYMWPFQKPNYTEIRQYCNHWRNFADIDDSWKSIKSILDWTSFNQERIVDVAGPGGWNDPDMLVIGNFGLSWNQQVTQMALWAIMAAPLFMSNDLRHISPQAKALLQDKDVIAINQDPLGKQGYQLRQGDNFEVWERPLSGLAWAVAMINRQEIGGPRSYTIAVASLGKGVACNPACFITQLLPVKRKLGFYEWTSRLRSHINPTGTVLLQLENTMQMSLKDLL
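Spleen homogenate 1 ug + cpd (titration) + 4-MU-alpha-D-galactopyranoside 1 mM; 37C 40 min; 50 mM citrate/phosphate pH 5.0, 0.01% Tween-20; stop pH 10; fluorescence 365/440; AC50 via Hill.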
ALDH1A1 inh: inhibitors of human aldehyde dehydrogenase 1A1 | P00352 | Purified ALDH1A1, NADH fluorescence, propionaldehyde substrate | Potency, µM (series often up to 75.3 µM), for inactives: top-dose activity, negative = inhibition, usual class: inhibitors | 220,000 tested, 7.3% active | AID 1030; active = well fitted inhibition curve with a large enough effect, not every such curve was filed as active; inconclusive = small, poorly fitted or top-dose-only effect, or another doubt; inactive = no such curve, though single readings can be large or run the other way;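 note: potency is the fitted concentration of half-maximal effect; plate controls were no enzyme wells and a reference inhibitor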
GLA inh pH 4.5: inhibitors of human alpha-galactosidase A at pH 4.5 | activity change, negative = inhibition, % at 105 µM | AID 1467 | purified enzyme, 4-MU-alpha-Gal fluorescence, pH 4.5 | 230,000 tested, under 10 active;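 note: 0% = full activity with enzyme and -100% = basal without enzyme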
HPGD block: blocks human HPGD enzyme activity; P15428; purified HPGD, NADH fluorescence kinetic, PGE2 substrate; Potency, µM, without a hit: at the top dose activity change, negative = inhibition, most hits filed as inhibitors; 150,000 tested, 4.3% active; AID 894; active = well fitted inhibition curve with a large enough effect, not every such curve was filed as active; inconclusive = small, poorly fitted or top-dose-only effect, or another doubt; inactive = no such curve, though single readings can be large or run the other way; note: potency is the fitted concentration of half-maximal effect
Target sequence (P15428 whole entry, looked up): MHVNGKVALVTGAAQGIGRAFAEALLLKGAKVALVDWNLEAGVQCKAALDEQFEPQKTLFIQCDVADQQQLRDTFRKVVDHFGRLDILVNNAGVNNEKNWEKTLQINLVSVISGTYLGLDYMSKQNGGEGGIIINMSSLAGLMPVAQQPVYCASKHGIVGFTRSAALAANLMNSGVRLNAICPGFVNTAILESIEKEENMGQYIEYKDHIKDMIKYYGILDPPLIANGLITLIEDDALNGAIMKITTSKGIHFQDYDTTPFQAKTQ
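20 nM HPGD preincubated 15 min at room temperature with compound in 50 mM Tris-HCl pH 8, 0.01% Tween 20. Started with 1 mM NAD+ and 30 uM prostaglandin E2; NADH fluorescence (360/450 nm) read 5 times over 30-s intervals, last minus first.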
An asterisk follows results filed as active; ! = not active in a repeat; [ ] = dose if it differs, or a comment. Unless noted, calls come from the whole dose curve; as a rule, active = well fitted curve in the direction sought with a large enough effect; inconclusive = small, poorly fitted or top-dose-only effect, or another doubt; inactive = no such curve, though single readings can be large; an effect the other way counts as inactive or inconclusive. Unless noted, % is set by controls: 0 for no effect and ±100 for the full control effect.

How did CC(C)C(c1nnnn1C1CCCCC1)N1CCc2ccccc2C1 (configuration not stated) do in these assays?
PNC assembly inh: 9; 12-hLO inh: -8%; aGal spleen mod: 0%; ALDH1A1 inh: 25µM*; GLA inh pH 4.5: 2; HPGD block: -12%

What do the screens show for `S=c1[nH]nc(-c2ccc3ccccc3n2)n1-c1ccccc1Cl`?
PNC assembly inh: 1; 12-hLO inh: 4%; aGal spleen mod: -16%; ALDH1A1 inh: -6%; GLA inh pH 4.5: 6; HPGD block: 10µM*

How did O=C1NC(=S)SC1=C1CCCC1 do in these assays?
PNC assembly inh: 14; 12-hLO inh: -17%; aGal spleen mod: -7%; ALDH1A1 inh: inconclusive; GLA inh pH 4.5: -5; HPGD block: 35µM*

What do the screens show for `CSc1ccc(C(=O)C2CCCN(C(=O)c3csc(C(C)=O)c3)C2)cc1` (configuration not stated)?
aGal spleen mod: 6%; ALDH1A1 inh: 2µM*; GLA inh pH 4.5: -2

What do the screens show for `CC(C)c1cc(N2CCC(=O)NC2=O)cc(C(=O)O)c1O`?
PNC assembly inh: -114*; 12-hLO inh: -2%; aGal spleen mod: -3%; ALDH1A1 inh: inconclusive; GLA inh pH 4.5: 7; HPGD block: inconclusive

How did CC(C)CCNC(=O)CN(CC1CCCO1)C(=O)CCC(=O)Nc1ccccn1 (configuration not stated) do in these assays?
PNC assembly inh: 25; 12-hLO inh: 6%; aGal spleen mod: -12%; ALDH1A1 inh: 6%; GLA inh pH 4.5: -5; HPGD block: -12%

What do the screens show for `N#CCSCC(=O)Nc1ccccc1`?
PNC assembly inh: inconclusive; 12-hLO inh: 5%; aGal spleen mod: 0%; ALDH1A1 inh: -8%; GLA inh pH 4.5: -5; HPGD block: -17%

What do the screens show for `O=C(O)CC1(CC(=O)Nc2ccc(F)c(Cl)c2)CCCCC1`?
aGal spleen mod: 7%; ALDH1A1 inh: 4µM*; GLA inh pH 4.5: -8

How did COc1cc2nc(N3CC=[N+](C(=O)c4ccco4)CC3)nc(N)c2cc1OC do in these assays?
12-hLO inh: -5%

Results for COc1cc(C2=NOC(C(=O)N3CCCc4ccccc43)C2)cc(OC)c1OC (configuration not stated) ?
PNC assembly inh: inconclusive; 12-hLO inh: -6%; aGal spleen mod: 3%; ALDH1A1 inh: inconclusive; GLA inh pH 4.5: 1; HPGD block: -15%

How did CN(C)C(=O)c1ccc(-c2cc(NCc3ccccc3)ncn2)cc1 do in these assays?
aGal spleen mod: -3%; ALDH1A1 inh: inconclusive

Results for O=C(c1ccccc1)N1CCCCC(S(=O)(=O)c2ccc3ccccc3c2)C1=O (configuration not stated) ?
PNC assembly inh: 8; 12-hLO inh: -8%; aGal spleen mod: 2%; ALDH1A1 inh: 10µM*; GLA inh pH 4.5: -7; HPGD block: -5%

What do the screens show for `CCC(C(=O)c1ccccc1)P(=O)(NN)c1ccccc1` (configuration not stated)?
aGal spleen mod: 3%; GLA inh pH 4.5: -1

Results for Cc1cc2ncc(-c3ncc(C(F)(F)F)cc3Cl)cn2n1 ?
PNC assembly inh: -81*; 12-hLO inh: 2%; aGal spleen mod: 8%; ALDH1A1 inh: 7%; GLA inh pH 4.5: 2; HPGD block: -6%

What do the screens show for `CCC(CO)n1c(SCc2cc(=O)oc3cc(C)ccc23)nc2ccccc2c1=O` (configuration not stated)?
PNC assembly inh: inconclusive; 12-hLO inh: -10%; aGal spleen mod: -6%; ALDH1A1 inh: 4.5µM*; GLA inh pH 4.5: -22; HPGD block: -12%

How did O=C(CSc1ccccc1C(=O)NCc1ccccc1)NC1CCCCCCC1 do in these assays?
PNC assembly inh: 45; 12-hLO inh: -3%; aGal spleen mod: -11%; ALDH1A1 inh: -10%; GLA inh pH 4.5: 1; HPGD block: 20µM*

Results for CC1CCN(CC(=O)Nc2ccc(Br)cc2[N+](=O)[O-])CC1 ?
aGal spleen mod: -12%; ALDH1A1 inh: -6%; GLA inh pH 4.5: -3

Results for Cn1cnnc1SCCC(=O)Nc1ccc(Cl)cc1 ?
PNC assembly inh: -113*; 12-hLO inh: 2%; aGal spleen mod: -2%; ALDH1A1 inh: 13%; GLA inh pH 4.5: 6; HPGD block: -4%

What do the screens show for `CN1CCN(c2ncc3nc(-c4cccs4)c(=O)n(C[C@H]4CCCO4)c3n2)CC1`?
12-hLO inh: -11%; aGal spleen mod: 19%; ALDH1A1 inh: inconclusive; HPGD block: inconclusive

Results for CC1(CCc2ccccc2)NC(=O)N(CC(=O)Nc2ccc(S(N)(=O)=O)cc2)C1=O (configuration not stated) ?
aGal spleen mod: -1%; ALDH1A1 inh: 13%; GLA inh pH 4.5: -9

Results for CC(C)n1c(=O)[nH][nH]c1=S ?
aGal spleen mod: 6%; ALDH1A1 inh: 0.79µM*; GLA inh pH 4.5: 1

What do the screens show for `Cc1ccc(S(=O)(=O)NC(C)(C)CN2CCC(Cc3ccccc3)CC2)cc1`?
aGal spleen mod: 3%; GLA inh pH 4.5: -13

What do the screens show for `C/C(=N\N=C(N)N)c1ccc(Cl)cc1Cl`?
aGal spleen mod: 7%; ALDH1A1 inh: 0%; GLA inh pH 4.5: 13

Results for COC(=O)c1cc(=O)n(CCc2ccccc2)c(=Nc2ccc(F)cc2)s1 ?
PNC assembly inh: -83*; 12-hLO inh: -9%; aGal spleen mod: 8%; ALDH1A1 inh: 0%; GLA inh pH 4.5: -10; HPGD block: -9%

How did CCCOc1ccc(/C=c2\sc3nc(-c4ccco4)nn3c2=O)cc1OCC do in these assays?
PNC assembly inh: -5; 12-hLO inh: 2%; aGal spleen mod: 7%; ALDH1A1 inh: -5%; GLA inh pH 4.5: -5; HPGD block: -17%

Results for O=c1c(CCc2ccccc2)nc2cnc(N3CCNCC3)nc2n1-c1ccccc1 ?
aGal spleen mod: 6%; ALDH1A1 inh: inconclusive

Compound activity as filed in PubChem BioAssay.
